Assay results from the supplement of paper PMC10127200.
Where a name gives a salt, the structure may show the parent alone.

Assays:
Assay in all cases: Euclidean distance of Cell Painting phenotypic profile (signed KS, 77 features) to DMSO centroid (dimensionless distance); 5 or 10 uM (library dependent); higher = stronger phenotypic change vs DMSO (phenoactivity)
Conditions in all cases: 48 h
786-O = test system: 786-O
Procedure, shortened: (§1)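 At 10 or 5 uM, as set by the library, and 0.1% DMSO final, compounds were applied for 48 h to five cancer lines and one healthy fibroblast line. Stained cells were imaged confocally at 20X in 9 fields per well, and Harmony extracted 77 features scored as signed Kolmogorov-Smirnov statistics against vehicle wells on the same plate. Profiles underwent plate-position correction, correlation weighting and replicate averaging at the top dose. Phenoactivity is the Euclidean distance from each such profile to the median vehicle profile.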

A549 = test system: A549
Procedure, shortened: as §1

DU145 = test system: DU145
Procedure, shortened: as §1

FB = test system: FB
Procedure, shortened: as §1

HEPG2 = test system: HEPG2
Procedure, shortened: as §1

OVCAR4 = test system: OVCAR4
Procedure, shortened: as §1

Compound	Euclidean distance (786-O)	Euclidean distance (A549)	Euclidean distance (DU145)	Euclidean distance (FB)	Euclidean distance (HEPG2)	Euclidean distance (OVCAR4)
CCNC(=O)[C@@H]1CCCN1C(=O)[C@H](CCCNC(=N)N)NC(=O)[C@H](CC(C)C)NC(=O)[C@@H](CC(C)C)NC(=O)[C@H](Cc1ccc(O)cc1)NC(=O)[C@H](CO)NC(=O)[C@H](Cc1c[nH]c2ccccc12)NC(=O)[C@H](Cc1c[nH]cn1)NC(=O)[C@@H]1CCC(=O)N1 [Leuprorelin Acetate]	1.85	1	1.17	0.933	0.582	0.958
CC/C(=C(\c1ccc(O)cc1)c1ccc(OCCN(C)C)cc1)c1ccccc1 [4-Hydroxytamoxifen]	3.21	2.74	2.16	2.61	4.31	2.89
CC[C@H]1OC(=O)[C@H](C)[C@@H](O[C@H]2C[C@@](C)(OC)[C@@H](O)[C@H](C)O2)[C@H](C)[C@@H](O[C@@H]2O[C@H](C)C[C@H](N(C)C)[C@H]2O)[C@](C)(O)C[C@@H](C)[C@@H]2N[C@@H](COCCOC)O[C@H]([C@H]2C)[C@]1(C)O [Dirithromycin]	0.963	1.37	0.758	1.06	1.27	1.41
CC1OC2(CS1)CN1CCC2CC1 (stereo not given) [Cevimeline]	1.52	1.3	0.896	1.55	0.72	1.48
Cc1ccc(-c2ccc(C)cn2)nc1 [Abametapir]	1.7	1.07	0.964	1.34	1.61	0.964
CC#C[C@]1(O)CC[C@H]2[C@@H]3CCC4=CC(=O)CCC4=C3[C@@H](c3ccc(N(C)C)cc3)C[C@@]21C [Mifepristone]	1.22	1.62	1.48	1.13	1.01	1.14
CCCCC1C(=O)N(c2ccccc2)N(c2ccccc2)C1=O [Phenylbutazone]	0.905	0.759	1.5	1.25	0.482	1
C[C@H](CCC(=O)NCCS(=O)(=O)O)[C@H]1CC[C@H]2[C@@H]3[C@@H](O)C[C@@H]4C[C@H](O)CC[C@]4(C)[C@H]3CC[C@]12C [Tauroursodeoxycholic Acid (TUDCA)]	0.663	1.8	0.772	1.04	0.686	1.23
COCC[n+]1c2c(n(Cc3cnccn3)c1C)C(=O)c1ccccc1C2=O [YM155 (Sepantronium Bromide)]	5.76	5.14	7.03	5.89	3.26	5.47
Cc1nccn1CCC(C(N)=O)(c1ccccc1)c1ccccc1 [Imidafenacin]	0.703	1.19	1.34	1.02	0.727	1.42
CN[C@H](CC(C)C)C(=O)N[C@H]1C(=O)N[C@@H](CC(N)=O)C(=O)N[C@H]2C(=O)N[C@H]3C(=O)N[C@H](C(=O)N[C@H](C(=O)O)c4cc(O)cc(O)c4-c4cc3ccc4O)[C@H](O)c3ccc(c(Cl)c3)Oc3cc2cc(c3O[C@@H]2O[C@H](CO)[C@@H](O)[C@H](O)[C@H]2O[C@H]2C[C@](C)(N)[C@H](O)[C@H](C)O2)Oc2ccc(cc2Cl)[C@H]1O [Vancomycin HCl]	0.545	0.761	0.862	0.465	0.611	0.795
CN(Cc1cc(Br)cc(Br)c1N)C1CCCCC1 [Bromhexine]	0.96	1.02	0.619	0.847	0.566	1.03
C[C@@H]1CCO[C@H]2Cn3cc(C(=O)NCc4ccc(F)cc4F)c(=O)c(O)c3C(=O)N12	1.38	1.81	1.15	1	1.37	1.79
O=C(N/N=C/c1ccc([N+](=O)[O-])o1)c1ccc(O)cc1 [Nifuroxazide]	1.64	1.52	0.846	1.33	2.82	1.2
C[C@H](CCC(=O)O)[C@H]1CC[C@H]2[C@@H]3CC[C@@H]4C[C@H](O)CC[C@]4(C)[C@H]3C[C@H](O)[C@]12C [Deoxycholic acid]	0.886	0.94	0.997	0.74	0.87	1.36
COC(=O)N/N=C/c1c[n+]([O-])c2ccccc2[n+]1[O-] [Carbadox]	0.912	0.99	0.837	1.23	1.04	1.46
NCCCS(=O)(=O)O [Homotaurine]	1.14	1.27	0.97	0.97	0.248	1.36
C/C=C\c1ccc(O)c(OC)c1 [Isoeugenol]	0.776	0.444	1.07	0.672	0.417	0.903
C[C@H](NCc1ccc(OCc2cccc(F)c2)cc1)C(N)=O [Safinamide Mesylate]	0.672	0.63	0.559	0.645	0.55	1.14
Cc1ccc(S(=O)(=O)n2c(N)nc3ccccc32)cc1 [ML130 (Nodinitib-1)]	0.771	1.13	0.862	0.77	1.18	0.774
